Records with an inconclusive call do not appear. Calls of active or inactive are those of the source. The call rests on the fitted dose curve; in most records, active means well fitted cell-killing curve with a large enough effect; inconclusive means small, poorly fitted or top-dose-only effect, or effect the other way; inactive means flat fitted curve, though single readings scatter.
experiment: MultiTox-Fluor Cytotoxicity Assay - LYMP1-001 - Dead Cells (AID 946); details: LYMP1-001 lymphoblastoid cells, dead-cell protease fluorescence; series mostly up to 92.2 µM; cytotoxicity (dead cells): at the top concentration;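 on cytotoxicity (dead cells): 0% = DMSO and 100% = tetraoctylammonium bromide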
Excerpt: NIH Chemical Genomics Center [NCGC]
NIH Molecular Libraries Screening Centers Network [MLSCN]
National Institutes of Environmental Health Sciences [NIEHS]
National Toxicology Program [NTP]
We have developed a 1536-well cell-based assay for quantitative high throughput screening (qHTS) against a number of cell lines to determine in vitro cytotoxicity of small molecules. This particular assay uses a human lymphoblastoid cell line (LYMP1-001) purchased from Coriell Institute for Medical Research.
NCGC Assay Protocol Summary:
The MultiTox-Fluor Cytotoxicity Assay (Promega) is a homogeneous method to simultaneously measure the relative number of live and dead cells in culture by detecting changes in cell membrane integrity. There are two fluorogenic peptide substrates in the assay reagent. Viable cells are determined when the cell-permeant substrate (GF-AFC) enters the cell and is cleaved by protease from live cells resulting in liberated fluorophore. This live-cell protease activity restricted to viable cells is proportional to cell number. The dead cells are determined by using fluorogenic cell-impermeant peptide substrate (bis-AAF-R110) which cleaved by dead cell proteases leaking from damaged cell membrane.
Using the MultiTox-Fluor Cytotoxicity Assay, the relative number of dead cells was measured in the lymphoblastoid cell line with complete culture medium following compound treatment for 16 hours. The assay was performed in opaque black Kalypsys 1536-well plates. In the screen, tetraoctylammonium bromide was used as positive control. Library compounds were measured for their ability to cause acute toxicity in the cell line, as reflected by an increase in dead cell protease activity, in a concentration-dependent manner. Data were normalized to the controls for basal activity (DMSO only) and 100% stimulation (15 uM tetraoctylammonium bromide). AC50 values were determined from concentration-response data modeled with the standard Hill equation.
qHTS protocol for MultiTox-Fluor Cytotoxicity assay
[Step] [Parameter] [Value] [Description]
1. Reagent; 5 uL; 2500 lymphoblastoid cells/well
2. Time; 5 hr; 37 C incubation
4. Controls; 23 nL; Tetraoctylammonium bromide 6.4pM to 92 uM
5. Time; 16 hr; 37 C incubation
6. Reagent; 5 uL; MuliTox-Fluor Assay reagent
7. Time; 60 min; Room Temperature
8. Detection; dead-cell fluorescence (Ex/Em=485/520); EnVision plate reader
Keywords: cytotoxicity, lymphoblastoid cell line, fluorescence, NTPHTS, NTPHTS_NCGC, NIEHS, EPA, DSSTox, MLSMR, MLSCN, NIH Roadmap, qHTS, NCGC
Potency means the concentration at half of the fitted maximal effect.

**Q.** With `CC(=O)Nc1ccc(C(=O)CCl)cc1` as the molecule, how does the Potency read?
**A.** 25.1 µM (active)

**Q.** For `CCCCCC/C(C=O)=C\c1ccccc1`, which “cytotoxicity (dead cells)” value is on record?
**A.** 2.49% (inactive)

**Q.** For `Cc1cc(O)c(C(C)(C)C)cc1Sc1cc(C(C)(C)C)c(O)cc1C`, which Potency is on record?
**A.** 31.6 µM (active)

**Q.** Which “cytotoxicity (dead cells)” value does the source give for `Cc1ccc(S(=O)(=O)Oc2ccc(N=Nc3ccc(-c4ccc(N=Nc5c(O)ccc6cc(S(=O)(=O)O)cc(S(=O)(=O)O)c56)c(C)c4)cc3C)cc2)cc1` here?
**A.** -28.8% (inactive)

**Q.** With `O=C1OC2(c3cc(Br)c(O)c(Br)c3Oc3c2cc(Br)c(O)c3Br)c2c(Cl)c(Cl)c(Cl)c(Cl)c21` as the molecule, how does the “cytotoxicity (dead cells)” value read?
**A.** -19% (inactive)

**Q.** With `O=C(/C=C/c1ccc(O)c(O)c1)OC1C[C@](O)(C(=O)O)C[C@@H](O)[C@H]1O` (some centres undefined) as the molecule, how does the Potency read?
**A.** inactive

**Q.** With `C=C(C)c1ccccc1` as the molecule, how does the “cytotoxicity (dead cells)” value read?
**A.** -9.62% (inactive)

**Q.** For `O=[N+]([O-])c1cc([N+](=O)[O-])c2ccc(S(=O)(=O)O)cc2c1O`, which “cytotoxicity (dead cells)” value is on record?
**A.** -3.8% (inactive)

**Q.** With `ClC1=C(Cl)C(Cl)(Cl)C(Cl)=C1Cl` as the molecule, how does the “cytotoxicity (dead cells)” value read?
**A.** -17% (inactive)

**Q.** For `C/C=C1\C(=O)C[C@H]2[C@@H]3CCC4=CC(=O)CC[C@]4(C)[C@H]3CC[C@]12C`, which Potency is on record?
**A.** 50.1 µM (active)

**Q.** With `c1ccc2c(c1)-c1cccc3c1c-2cc1ccccc13` as the molecule, how does the “cytotoxicity (dead cells)” value read?
**A.** -14.1% (inactive)

**Q.** For `Cc1cc(Nc2ccc(O)cc2)ccc1N`, which “cytotoxicity (dead cells)” value is on record?
**A.** -1.27% (inactive)

**Q.** With `CN1[C@H]2CC(OC(=O)[C@H](CO)c3ccccc3)C[C@H]1[C@H]1O[C@H]12` (some centres undefined) as the molecule, how does the Potency read?
**A.** inactive

**Q.** With `Cc1cccc(O)c1C` as the molecule, how does the “cytotoxicity (dead cells)” value read?
**A.** 4.42% (inactive)

**Q.** With `O=Cc1ccc(Cl)c(Cl)c1` as the molecule, how does the “cytotoxicity (dead cells)” value read?
**A.** 7.25% (inactive)

**Q.** Which “cytotoxicity (dead cells)” value does the source give for `O=C(OCC(COC(=O)c1ccccc1)(COC(=O)c1ccccc1)COC(=O)c1ccccc1)c1ccccc1` here?
**A.** 18.1% (inactive)

**Q.** For `O=C=Nc1ccc(Cc2ccc(N=C=O)cc2)cc1`, which “cytotoxicity (dead cells)” value is on record?
**A.** 0.0673% (inactive)

**Q.** With `Nc1ccc2cc3ccccc3cc2c1` as the molecule, how does the “cytotoxicity (dead cells)” value read?
**A.** 12.4% (inactive)

**Q.** For `C=CC(=O)OCCOCCOC(=O)C=C`, which Potency is on record?
**A.** 50.1 µM (active)

**Q.** With `c1ccc2c(c1)ccc1cc3c(ccc4ccccc43)cc12` as the molecule, how does the “cytotoxicity (dead cells)” value read?
**A.** 4.58% (inactive)

**Q.** Which “cytotoxicity (dead cells)” value does the source give for `CN(C)c1ccc(C2(c3ccc(N(C)C)cc3)OC(=O)c3cc(N(C)C)ccc32)cc1` here?
**A.** 1.91% (inactive)

**Q.** With `CCCCCCCC[N+](CCCCCCCC)(CCCCCCCC)CCCCCCCC` as the molecule, how does the Potency read?
**A.** 6.31 µM (active)

**Q.** With `Oc1ccc2cc(SSc3ccc4cc(O)ccc4c3)ccc2c1` as the molecule, how does the “cytotoxicity (dead cells)” value read?
**A.** 12.6% (inactive)

**Q.** For `CNc1ccc(O)cc1`, which Potency is on record?
**A.** 25.1 µM (active)
